Experimental data taken from the supplement of paper PMC11172423.
A number with no mark means an inactive call.

Experiments:
[1] = test system: Falciformispora senegalensis CBS197.79; experiment: growth relative to untreated control; higher = less inhibition, active = 20 or less
Procedure, shortened: (§1)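 Compound at 100 or 25 µM was applied for 7 days at 37 °C to hyphal fragments of M. mycetomatis MM55 or F. senegalensis CBS197.79 in 96-well plates. Fragments were suspended in colourless RPMI 1640 with L-glutamine and MOPS at 68–72% transmission at 660 nm, and viability was read with MTS (2 h, 490 nm) or resazurin (600 nm). Growth is reported as blank-corrected metabolic activity relative to the blank-corrected untreated growth control.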

[2] = test system: Madurella mycetomatis MM55; experiment: as above
Procedure, shortened: as §1

| SMILES | growth ([1]; 25 µM) | growth ([1]; 100 µM) | growth ([2]; 25 µM) | growth ([2]; 100 µM) |
| --- | --- | --- | --- | --- |
| CCC(C)(C)n1nnnc1C(c1cc2ccc(C)cc2[nH]c1=O)N1CCN(c2ccccc2)CC1 (centres undefined) | 86% | 84.3% | 76.6% | 91.7% |
| CN1CCN(c2ccc(C(=O)NCc3cnc(C#N)nc3NCC(C)(C)C)cc2)CC1 | 102% | 18.9% (active) | – | – |
| Oc1nc2ccccc2n1C1CCN(CCCC(c2ccc(F)cc2)c2ccc(F)cc2)CC1 | 101% | 100% | – | – |
| Cc1cc(Nc2cn3cc(-c4cnn(C(F)F)c4)ccc3n2)nc(C)n1 | 94.1% | 83.8% | – | – |
| CO[C@H]1C[C@@H]2CC[C@@H](C)[C@@](O)(O2)C(=O)C(=O)N2CCCC[C@H]2C(=O)O[C@H]([C@H](C)C[C@@H]2CC[C@@H](O)[C@H](OC)C2)CC(=O)[C@H](C)/C=C(\C)[C@@H](O)[C@@H](OC)C(=O)[C@H](C)C[C@H](C)/C=C/C=C/C=C/1C | 103% | 105% | – | – |
| Cn1c(O)nnc1Cn1ccc(C(F)(F)F)c(Oc2cc(Cl)cc(C#N)c2)c1=O | 106% | 106% | – | – |
| COc1ccc(-c2nc3c(NCc4ccccc4)nccc3[nH]2)c(OC)c1 | 63.7% | 26.6% | 6.23% (active) | 7.79% (active) |
| CO[C@@H](C(=O)N1Cc2[nH]nc(NC(=O)c3ccc(N4CCN(C)CC4)cc3)c2C1)c1ccccc1 | 103% | 102% | – | – |
| CCCCCOc1ccc(-c2ccc(-c3ccc(C(=O)N[C@H]4C[C@@H](O)[C@@H](O)NC(=O)[C@@H]5[C@@H](O)[C@@H](C)CN5C(=O)[C@H]([C@@H](C)O)NC(=O)[C@H]([C@H](O)[C@@H](O)c5ccc(O)cc5)NC(=O)[C@@H]5C[C@@H](O)CN5C(=O)[C@H]([C@@H](C)O)NC4=O)cc3)cc2)cc1 | 84.5% | 67.5% | 92.9% | 54.2% |
| O=C(Nc1ccc([N+](=O)[O-])cc1Cl)c1cc(Cl)ccc1O | 0% (active) | 0% (active) | 4.63% (active) | 4.72% (active) |
| COC(=O)C1=C(C)NC(C)=C(C(=O)OCCN2CCN(C(c3ccccc3)c3ccccc3)CC2)C1c1cccc([N+](=O)[O-])c1 (centres undefined) | 94% | 99.1% | 81.7% | 86.7% |
| COc1ccc(CCNc2nccc(-c3cc(Cl)cc(C(F)(F)F)c3)n2)cc1 | 87.1% | 94.6% | – | – |
| CC(C)(C)NCc1cc(Nc2ccnc3cc(Cl)ccc23)c2c(c1O)CCCC2 | 106% | 101% | – | – |
| Cc1cccc(C=NNc2cc(N3CCOCC3)nc(OCCc3ccccn3)n2)c1 | 82.1% | 101% | – | – |
| COc1ccc(-n2nc(C)c3c2NC(=O)CC3c2ccccc2OCc2ccc(F)cc2)cc1 (centres undefined) | 82.5% | 77.9% | – | – |
| COc1cc(NC(=O)Nc2cccc(CNC(=O)O[C@H]3CCOC3)c2)ccc1-c1cnco1 | 100% | 102% | 100% | 81.8% |
| CCc1nn2c(Nc3ccncc3)cc(C)nc2c1-c1ccccc1 | 88.3% | 92.6% | – | – |
| CCCCc1oc2ccccc2c1C(=O)c1cc(I)c(OCCN(CC)CC)c(I)c1 | 101% | 104% | 78.3% | 87.6% |
| C[C@]1(c2nc3c(C(N)=O)cccc3[nH]2)CCCN1 | 95.9% | 93.8% | – | – |
| Cc1cc(C)c2cc(C(=O)N[C@@H](C)c3ccccc3)[nH]c2c1 | 86.1% | 87.5% | – | – |
| O=c1c(Cl)c(OCc2ccc(Cl)nc2)cnn1-c1ccc(Cl)c(Cl)c1 | 92.2% | 103% | 61.7% | 62.1% |
| Fc1ccc([C@@H]2CCNC[C@H]2COc2ccc3c(c2)OCO3)cc1 | 101% | 15.3% (active) | – | – |
| O=C(Nc1cccc(Cl)c1)c1ccnc(N2CCC(N3CCCC3)CC2)c1 | 95.5% | 28.1% | – | – |
| COc1cc2c3cc1Oc1c(OC)c(OC)cc4c1[C@@H](Cc1ccc(O)c(c1)Oc1ccc(cc1)C[C@@H]3N(C)CC2)N(C)CC4 | 99.1% | 12.6% (active) | – | – |
| CC(C)(C)Nc1ncc2nc(Nc3cccc(C(F)(F)F)c3)n(CC3CCNCC3)c2n1 | 92.9% | 97.2% | – | – |
| C[C@H]1O[C@@H](O[C@H]2[C@@H](O)C[C@H](O[C@H]3[C@@H](O)C[C@H](O[C@H]4CC[C@@]5(C)[C@H](CC[C@@H]6[C@@H]5C[C@@H](O)[C@]5(C)[C@@H](C7=CC(=O)OC7)CC[C@]65O)C4)O[C@@H]3C)O[C@@H]2C)C[C@H](O)[C@@H]1O | 99.5% | 106% | – | – |

| SMILES | growth ([1]; 25 µM) | growth ([1]; 100 µM) | growth ([2]; 25 µM) | growth ([2]; 100 µM) |
| --- | --- | --- | --- | --- |
| CC(N)CCn1c(Nc2cc(Cl)cc(C(F)(F)F)c2)nc2cnc(NC(C)(C)C)nc21 (centres undefined) | 19.4% (active) | 12.8% (active) | 6.25% (active) | 5.86% (active) |
| COc1cccc(OC2CCN(C(=O)c3cc(C(C)(C)C)nn3Cc3ccccc3)CC2)c1 | 82.9% | 93.8% | – | – |
| Cn1cc(CN2CCc3c(c(C(=O)NCc4nccs4)nn3Cc3ccccc3)C2)c2ccccc21 | 89.7% | 101% | – | – |
| CC(C)c1cc(Oc2ccccc2)cc(C(C)C)c1NC(=S)NC(C)(C)C | 89.5% | 90.7% | – | – |
| CN1[C@H]2CC[C@H]1CC(OC(c1ccccc1)c1ccccc1)C2 (some centres undefined) | 103% | 103% | 82.4% | 84.3% |
| CC(C)CC(NC(=O)N1CCOCC1)C(=O)NC(/C=C/S(=O)(=O)c1ccccc1)CCc1ccccc1 (centres undefined) | 90.8% | 93.9% | – | – |
| CC(C)(C)c1nn(-c2ccc(Cl)cc2)c2[nH]c(=O)c(CNCc3ccc4c(c3)OCO4)cc12 | 72.1% | 66.3% | 5.51% (active) | 6.74% (active) |
| O=C1NCCN1CCN1CCC(c2cn(-c3ccc(F)cc3)c3ccc(Cl)cc23)CC1 | 7.42% (active) | 19.4% (active) | – | – |
| COc1cccc2c1C(=O)c1c(O)c3c(c(O)c1C2=O)C[C@@](O)(C(=O)CO)C[C@@H]3O[C@H]1C[C@H](N)[C@H](O)[C@H](C)O1 | 94.8% | 96.3% | – | – |
| N#Cc1ccc(-c2ccc3nc(Oc4ccc(C(F)(F)F)cn4)cn3c2)nc1 | 101% | 109% | – | – |
| Clc1ccc2c(N3CCN(CCCN4CCN(c5ccnc6cc(Cl)ccc56)CC4)CC3)ccnc2c1 | 104% | 101% | 95.9% | 86.7% |
| CC(C)C(=O)OCC(=O)[C@@]12OC(C3CCCCC3)O[C@@H]1C[C@H]1[C@@H]3CCC4=CC(=O)C=C[C@]4(C)[C@H]3[C@@H](O)C[C@@]12C (some centres undefined) | 109% | 105% | 75.3% | 90.7% |
| Cc1cc(C)c(Nc2ccnc(Nc3ccc(C#N)cc3)n2)c(C)c1 | 103% | 99.4% | 92.4% | 86.6% |
| Nc1nonc1-c1nc2c(-c3cccc(Cl)c3)nccc2n1CCCNC(=O)Cc1ccc(Cl)cc1 | 90% | 110% | 80.5% | 121% |
| CO[C@@H]1[C@H](N(C)C(=O)c2ccccc2)C[C@H]2O[C@]1(C)n1c3ccccc3c3c4c(c5c6ccccc6n2c5c31)C(=O)NC4 | 113% | 89.5% | 77.9% | 87.3% |
| CCN(CC)Cc1ccccc1CNc1ccnc2ccsc12 | 103% | 28.1% | 75.4% | 5.38% (active) |
| CN(C)c1ncc2nc(Nc3cc(Cl)cc(C(F)(F)F)c3)n(C3CCNCC3)c2n1 | 102% | 99.5% | 86.2% | 5.43% (active) |
| CCCN1CCC=C(c2cc(-c3ccc(C)cc3)no2)C1 | 103% | 16.5% (active) | 92.6% | 4.88% (active) |
| NC(=O)c1cccc(CN2Cc3ccccc3OC3(CCN(Cc4c[nH]c5cnccc45)CC3)C2)c1 | 85% | 96.6% | 54.2% | 71.2% |
| CCCCOC(=O)c1c(C)cnc2ccccc12 | 90.5% | 98.7% | 86.7% | 141% |
| Cc1ccc(-c2c3c(nc4sc(C(=O)Nc5ccc(F)cc5)c(N)c24)CCC3)cc1 | 81.3% | 89.6% | 110% | 122% |
| Cc1cnc2nc(NC3COc4ccccc43)nc(NC(C3CC3)C3CC3)c2c1 (centres undefined) | 83.2% | 33.4% | 7.72% (active) | 8.15% (active) |
| C[C@H](NC(=O)c1cc2nc(C(F)(F)F)ccc2[nH]1)c1ccccc1 | 88.2% | 95.9% | 86.1% | 56.8% |
| O=C(NC(CCO)C1CCCCC1)c1cc2ccc(C(F)(F)F)cc2[nH]1 (centres undefined) | 79.2% | 100% | 101% | 85.3% |
| c1ccc(-c2ccnc(C3CCN(CC45CNCC4C5)CC3)n2)cc1 (centres undefined) | 82.4% | 91.2% | 71.4% | 134% |
